Here are results for 40 compounds from PubChem BioAssay (NCATS).

Each structure is given as a SMILES string. Records with an inconclusive call do not appear. Calls of active or inactive are those of the source. Calls come from the whole dose curve; as a rule, active = well fitted activation curve with a large enough effect; inconclusive = small, poorly fitted or top-dose-only effect, or another doubt; inactive = no such curve, though single readings can be large or run the other way.
Potency is the fitted concentration of half-maximal effect.

The test addresses Rap guanine nucleotide exchange factor 3 (Homo sapiens) (UniProt O95398). The test is described as follows: Counterscreen qHTS for agonist of cAMP-regulated guanine nucleotide exchange factor 3 (EPAC1) (AID 1645889). For activation: % of control where 0% means no effect. Note: nearly all actives have a fitted effect of over 40% in size. Particulars: EPAC1 Rap1B-BODIPY-GDP exchange, fluorescence; series mostly up to 154 µM; activation: at the top concentration. In a few lines: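 Measured: fluorescence of BODIPY-GDP bound to Rap1B, which falls as exchange proceeds. Conditions include 50 uM competing GDP, 5 and 30 min reads, and a later cAMP challenge for antagonist detection.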
(In general: A counterscreen serves to expose hits that act by an unwanted route or on another target.)
As for `CC(=O)c1cccc(NC(=O)c2c(-c3ccccc3)c(-c3ccccc3)nn(C)c2=O)c1`, the “activation” value was 28.9% (inactive).
On the same count and under the same terms, the result for `COc1cc(NC(=O)c2cnc(N)s2)cc(C(=O)Nc2cccc(C(F)(F)F)c2)c1` reads 16.6% [at 30.8 µM] (inactive); that for `CCC(Oc1ccccc1)C(=O)Nc1ccccc1N1CCCCC1` (stereo not given), -15.7% (inactive).
As for `COc1cc(OC)c(-c2c3cc(O)c(=O)cc-3oc3cc(O)c(O)cc23)cc1OC`, the Potency was 70.8 µM (active).
As for `CCC(=O)NC(c1ccc(C)cc1)c1ccc2cccnc2c1O` (stereo not given), the “activation” value was 21% (inactive).
Still for that read-out and setting: the result for `CCOc1ccc2oc(C(=O)N(C)CC(=O)Nc3ccc(OCC)c(OCC)c3)c(C)c2c1` reads -0.0421% (inactive).
As to `CCN1C(=O)c2cccc3c(N)ccc(c23)C1=O`, the Potency is 35.5 µM (active).
For `CC(C)c1ccc(NC(=O)COC(=O)C2=COCCO2)cc1`, the activation is 17.9% [at 30.8 µM] (inactive).
Turning to `O=C1c2cccc3c(O)ccc(c23)C(=O)N1Cc1ccccc1`, the Potency is 39.8 µM (active).
For the compound `Cc1cc(C(=O)Nc2ccon2)c(C)o1`, the “activation” value was 16.1% (inactive).
Take `COc1ccc(CCNc2oc(-c3ccc(C)cc3)nc2C#N)cc1OC`: the activation is 26.9% [at 30.8 µM] (inactive).
Take `Cc1ccc([N+](=O)[O-])cc1S(=O)(=O)N1CCC(C)CC1`: the “activation” value is -4.49% (inactive).
On the same count and under the same terms, the result for `C=CCn1c(SCC(=O)NC(N)=O)nnc1-c1cc2c(s1)CCC(CC)C2` (stereo not given) reads -11.2% (inactive).
For the compound `CN1CCN(C2=CC3=CC(=C(C#N)C#N)CCC3CC2)CC1` (stereo not given), the Potency is 14.1 µM (active).
Regarding `Cc1cc(Nc2ncc(Cl)cc2Cl)n(-c2ccccc2C)n1`, the “activation” value was 20.4% (inactive).
For the compound `Cn1cc(C(CO)Cc2ccccc2)c2ccccc21` (stereo not given), the activation was 2.04% [at 30.8 µM] (inactive).
For the compound `CCOC(=O)c1cnc2ccc(OC)cc2c1Nc1ccc(N2CCN(C)CC2)cc1`, the activation is 12.2% [at 30.8 µM] (inactive).
In the case of `O=C(O)c1ccc2c(c1)C(=O)N(c1ccc(/C=C/C(=O)c3ccccc3)cc1)C2=O`, the activation is 8.33% [at 30.8 µM] (inactive).
The same measure, in the same setting: the same measure for `CCOc1cc(/C=C(\C#N)C(=O)Nc2cccc(C(=O)O)c2)cc(Br)c1OC(=O)c1ccc(OC)cc1`: -8.46% (inactive); for `COc1ccc(C(CC(=O)N2CCCC2)c2ccc(F)cc2)cc1` (stereo not given): 0.37% [at 30.8 µM] (inactive).
The same measure, in the same setting: the result for `Cc1ccc(S(=O)(=O)N2[C@@H](c3ccccc3)C(C(=O)O)=CC[C@H]2c2ccc(C(C)C)cc2)cc1` reads -11% (inactive); that for `COc1cccc(C(=O)C(CCC#N)c2ccccc2)c1` (stereo not given), 26.1% (inactive).
Take `Nc1ccc(-c2c3ccc(=O)cc-3oc3cc(O)ccc23)cc1C(=O)O`: the Potency was 50.1 µM (active).
As for `Cc1ccc(C)c(NC(=O)COC(=O)COc2cccc3c2OC(C)(C)C3)c1`, the activation was 3.82% [at 30.8 µM] (inactive).
Still for that read-out and setting: the result for `COc1ccc(N2CCOCC2)c(NC(=O)c2cccc3ccccc23)c1` reads 22.6% [at 30.8 µM] (inactive); that for `Cc1ccc2oc(=O)n(CCCOc3ccccc3Cl)c2c1`, 6.58% (inactive); that for `O=C1C(Cc2ccccc2)SC(=Nc2ccccc2)N1c1ccccc1` (stereo not given), 18.1% [at 30.8 µM] (inactive).
With `CCNc1ccc2noc3c2c1C(=O)c1ccccc1-3`, the Potency was 22.4 µM (active).
Regarding `O=S(=O)(O)c1ccc(N=NNc2ccc(Br)cc2)cc1`, the “activation” value is 26.4% (inactive).
On the same count and under the same terms, the result for `Cc1csc(N=Nc2ccc(N(C)C)cc2)[n+]1[O-]` reads -47.1% (inactive); that for `CCC(=O)N1c2ccc(S(=O)(=O)NCCc3ccc(C)cc3)cc2CC1C` (stereo not given), 7.17% (inactive).
Regarding `CC(=O)/C(C#N)=C1\NC(=O)C(Cc2cc(Cl)ccc2Cl)S1` (stereo not given), the activation was 2.87% [at 30.8 µM] (inactive).
Same read-out and setting: the result for `CCC1=NN(C(=O)c2ccc(Br)cc2)C(O)(c2ccccc2)C1` (stereo not given) reads 19.8% [at 30.8 µM] (inactive); that for `O=C(C1CC1)N1CCN(c2ccc([N+](=O)[O-])cc2-n2cccc2)CC1`, 6.18% [at 30.8 µM] (inactive).
Still for that read-out and setting: the result for `CCOc1nc(C)cc(C)c1S(=O)(=O)c1cccc(Cl)c1` reads 18.4% (inactive); that for `Cc1cc(OC(C)C(=O)NCc2ccccn2)c2c(C)c(Cc3ccccc3)c(=O)oc2c1` (stereo not given), -3.39% (inactive).
For the compound `O=C1c2cccc3c(O)ccc(c23)C(=O)N1Cc1ccco1`, the Potency is 70.8 µM (active).
Take `Cc1ccc(CNC(=O)c2c[nH]n3c(=O)c(Cc4ccc(F)cc4Cl)c(C)nc23)cc1`: the “activation” value is 1.79% (inactive).
On the same count and under the same terms, the result for `O=[N+]([O-])c1ccc(N/N=C2/CCCCC2c2ccccn2)cc1` (stereo not given) reads -3.04% [at 30.8 µM] (inactive).
The same measure, in the same setting: the same measure for `CCOc1cc(/C=C2/SC(=S)NC2=O)ccc1OC(=O)c1ccco1`: 10.3% (inactive).
